Screening data (PubChem BioAssay)
Only some compounds are listed: those with a hit (about 2.5% of all), similar ones and a draw of the others.
Pol beta inh – inhibitors of human DNA polymerase beta; actives 1.3% (n = 340,000); Potency, µM (series often up to 114 µM), hits mostly inhibitors; Pol beta primer extension/strand displacement, fluorescence kinetic
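Pol beta (10 nM) was preincubated with compound for 15 min at room temperature. The reaction was then started with 50 nM substrate and read immediately and after a further 10 min at room temperature.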
POLH inh – inhibitors of human DNA polymerase eta; actives 1.2% (n = 390,000); Potency, µM (highest dose often 114 µM), hits mostly inhibitors; recombinant Pol eta, fluorescent DNA replication assay; AID 588591; Q9Y253
Target sequence (Q9Y253 whole entry, looked up): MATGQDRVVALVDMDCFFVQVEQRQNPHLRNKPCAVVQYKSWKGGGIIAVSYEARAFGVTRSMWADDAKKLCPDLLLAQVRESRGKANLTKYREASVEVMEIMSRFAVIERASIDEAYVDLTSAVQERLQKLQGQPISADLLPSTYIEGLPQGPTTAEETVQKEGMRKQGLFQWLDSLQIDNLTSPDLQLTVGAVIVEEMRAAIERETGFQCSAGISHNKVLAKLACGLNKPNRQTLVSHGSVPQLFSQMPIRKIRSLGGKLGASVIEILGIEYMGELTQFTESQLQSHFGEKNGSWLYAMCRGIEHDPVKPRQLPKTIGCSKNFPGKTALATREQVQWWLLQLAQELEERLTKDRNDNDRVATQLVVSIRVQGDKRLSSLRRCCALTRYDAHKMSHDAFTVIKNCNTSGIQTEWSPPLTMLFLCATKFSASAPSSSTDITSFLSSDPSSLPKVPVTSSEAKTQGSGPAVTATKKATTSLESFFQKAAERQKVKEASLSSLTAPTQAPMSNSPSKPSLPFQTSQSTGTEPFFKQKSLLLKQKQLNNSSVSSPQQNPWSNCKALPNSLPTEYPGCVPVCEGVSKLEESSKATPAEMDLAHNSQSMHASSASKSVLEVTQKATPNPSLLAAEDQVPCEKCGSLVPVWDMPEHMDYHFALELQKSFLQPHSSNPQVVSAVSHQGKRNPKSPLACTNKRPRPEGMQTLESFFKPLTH
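Pol eta (10 nM) was preincubated with compounds for 15 min at room temperature, after which fluorescent replication substrate (50 nM final) was added to start the reaction. Fluorescence was read kinetically at 0 and 10 min.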
L3MBTL1 block – L3MBTL1 (human) inhibition; actives 0.66% (n = 230,000); AID 485360; Potency, µM (doses to about 57.1 µM), usual class: inhibitors; AlphaScreen L3MBTL1–H3K9me1 peptide binding; Q9Y468; further: nearly all actives have a fitted effect of over 60% in size
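First, the protein-peptide complex forms for 30 min at room temperature (L3MBTL1 50 nM, biotinylated H3K9me1 peptide 75 nM). Next, compounds are pin-transferred and incubated 30 min. Finally, AlphaScreen beads are added and read after 30 min.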
Pol kappa inh – blocks human DNA polymerase kappa activity | purified Pol kappa, fluorescent DNA synthesis assay, 10 min | Q9UBT6 | actives 0.53% (n = 400,000) | AID 588579 | Potency, µM (top dose mostly 107 µM), actives largely listed as inhibitors
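First, compounds were pin-transferred onto 10 nM Pol kappa. After 15 min at room temperature, substrate was added to 50 nM final. Fluorescence was then measured kinetically at 0 and 10 min.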
WRN helicase inh – inhibitors of human WRN helicase; Q14191; Potency, µM (top dose mostly 114 µM), actives largely listed as inhibitors; actives 0.46% (n = 360,000); WRN helicase unwinding, fluorescent forked duplex, kinetic; further: nearly all actives have a fitted effect of over 55% in size
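Primary qHTS, 1536-well format. 20 nM WRN + compound, 15 min RT; start with 100 nM forked fluorophore/quencher duplex, 2 mM ATP (final); kinetic read ex 525/em 598 nm.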
Pol iota inh – DNA polymerase iota (human) inhibition; AID 588590; Potency, µM (series often up to 115 µM), hits mostly inhibitors; Q9UNA4; actives 1% (n = 390,000); Pol iota fluorescent replication assay, 10 min
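Fluorescent replication assay read twice, at 0 min and 10 min after adding 50 nM (final) substrate. Enzyme (10 nM) and compounds were first incubated 15 min at room temperature; enzyme-free buffer wells were negative controls.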
Large screens that a line does not name were inactive. The call rests on the fitted dose curve; in most records, active means well fitted curve in the direction sought with a large enough effect; inconclusive means small, poorly fitted or top-dose-only effect, or another doubt; inactive means no such curve, though single readings can be large; an effect the other way counts as inactive or inconclusive.

O=C(O)c1cccc(N2C(=O)C3C4C=CC(C4=C(c4ccccc4)c4ccccc4)C3C2=O)c1 (stereo not drawn)	Pol beta inh 50µM, L3MBTL1 block inconclusive
COc1cccc(/C=C/C(=O)c2ccc[nH]2)c1	none (no result: L3MBTL1 block)
COc1ccc(-c2cc(-c3ccc(Cl)cc3)c(C#N)c(SCC(=O)O)n2)cc1	Pol beta inh 32µM, L3MBTL1 block inconclusive
Fc1ccc(CNc2ccc(N3CCN(Cc4ccccc4)CC3)cc2)cc1	L3MBTL1 block 22µM
O=C(O)c1ccc(O)c(O)c1	Pol beta inh 25µM, L3MBTL1 block inconclusive, Pol iota inh inconclusive
CCCC(C(=O)NC(C)(C)C)N(Cc1ccccc1Cl)C(=O)c1snc(C(N)=O)c1N (stereo not drawn)	none
CCOC(=O)CSc1nc2sc3c(c2c(=O)n1Cc1ccccc1)CC(C(C)C)OC3 (stereo not drawn)	Pol iota inh inconclusive (no result: L3MBTL1 block, WRN helicase inh)
NC(=O)c1ccsc1NC(=O)COC(=O)c1ccc([N+](=O)[O-])o1	none (no result: Pol beta inh)
CCC(=O)N1CC2(c3ccccc3)CN(C(=O)CC)CC(c3ccccc3)(C1)C2=O	none
O=C(COC(=O)c1nc(Cl)ccc1Cl)NCc1ccc(Cl)cc1Cl	none (no result: Pol beta inh)
Cc1c(C)c2ccc(OCC(=O)N[C@@H](Cc3ccccc3)C(=O)O)cc2oc1=O	POLH inh inconclusive (no result: L3MBTL1 block)
O=C1/C(=C/c2ccncc2)Cc2ccccc21	none (no result: Pol beta inh)
CCC1(O)CC2CN(CCc3c([nH]c4ccccc34)C(C(=O)OC)(c3cc4c(cc3OC)N(C=O)C3C(O)(C(=O)OC)C(OC(C)=O)C5(CC)C=CCN6CCC43C65)C2)C1 (stereo not drawn)	none (no result: Pol beta inh, L3MBTL1 block)
CCCCc1nnc(SCCSc2nnc(CCCC)n2N)n1N	Pol iota inh 89µM (no result: L3MBTL1 block)
O=C(OCc1nc2ccsc2c(=O)[nH]1)c1ccco1	none (no result: Pol beta inh)
COc1cccc(NC(=O)c2csc3c2CCCCC3)c1	none (no result: L3MBTL1 block, WRN helicase inh)
CCC(=O)Nc1cc2c(cc1C(=O)c1ccccc1)OCCO2	Pol beta inh 79µM
CCNc1nc(NCC)n2c(SCC(=O)Nc3cccc(F)c3)nnc2n1	POLH inh inconclusive, Pol kappa inh inconclusive, Pol iota inh 44.7µM (no result: Pol beta inh)
CC(CCc1ccco1)NC(=O)CCc1nnc2ccc(NCc3ccccc3Cl)nn12 (stereo not drawn)	none (no result: L3MBTL1 block)
CCNc1nc(NCC)n2c(SCC(=O)Nc3cccc(Cl)c3)nnc2n1	POLH inh 14.1µM, L3MBTL1 block inconclusive, Pol kappa inh inconclusive, Pol iota inh inconclusive (no result: Pol beta inh)
Cc1ccc(S(=O)(=O)CCCS(=O)(=O)c2ccc(C)cc2)cc1	none
CC12CN3CC(C)(CN(C1)C3c1ccc3ccccc3c1O)C2=O (stereo not drawn)	Pol iota inh 79µM
O=C(CSc1nnnn1-c1ccccc1)NC(=O)NCc1ccco1	Pol beta inh 40µM, POLH inh 8.9µM, Pol kappa inh inconclusive, Pol iota inh 20µM (no result: L3MBTL1 block)
COc1ccc2nc(NC(=O)c3ccccc3C(=O)O)sc2c1	none (no result: L3MBTL1 block)
Cc1ccc2nc(-c3ccc(N4C(=NC(=O)CCC(=O)O)SC5CS(=O)(=O)CC54)cc3)sc2c1 (stereo not drawn)	Pol beta inh inconclusive, POLH inh 3.55µM, L3MBTL1 block 12.6µM, Pol kappa inh inconclusive, WRN helicase inh inconclusive, Pol iota inh inconclusive
COc1ccc(CN2CCC(Oc3cc(C(=O)NC4CC4)ccc3OC)CC2)c(O)c1	Pol kappa inh inconclusive, Pol iota inh 79µM (no result: L3MBTL1 block)
O=C(O)C1c2ccccc2Cc2ccccc21	none (no result: Pol beta inh, L3MBTL1 block, Pol kappa inh, Pol iota inh)
Cc1cccnc1NC(=O)CCc1nnc2ccc(NCc3ccco3)nn12	Pol beta inh inconclusive, POLH inh 45µM, Pol iota inh inconclusive (no result: L3MBTL1 block)
Cc1ccccc1N1CCN(C2CCCN(C(=O)CCn3cnnn3)C2)CC1 (stereo not drawn)	Pol beta inh 35µM (no result: L3MBTL1 block)
Cc1ccc(CNC(=O)c2ccc(Cn3nc(C)c(Cl)c3C)o2)cc1	Pol beta inh 50.1µM, POLH inh inconclusive, Pol iota inh inconclusive
CN(C1CCCCC1)S(=O)(=O)c1cc2c3c(c1)CCN3C(=O)CC2	none (no result: Pol beta inh)
COc1ccc(CNC(=O)C2CCCN2S(=O)(=O)c2ccc(Cl)cc2)cc1 (stereo not drawn)	none
CCc1cc(OCCCSc2nc(C)cc(=O)[nH]2)ccc1Cl	Pol beta inh inconclusive (no result: L3MBTL1 block)
